From PubChem BioAssay (NCI)
This is part of a sample that, as a whole, favours compounds with a hit. Of some 83,000 tested, about 20% had one in any assay.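 Interpretation: 100, growth as untreated; towards 0, rising growth inhibition; 0, no net growth; 0 to -100, cell death. Compounds scoring below 10 were considered active.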 Unmarked numbers belong to inactive results. Active and inactive are the calls of the source.

Columns and labels:
Assay in all cases: NCI-60 one-dose screen, 48 h (100 = growth as untreated, 0 = no growth, -100 = all killed)
NCI-H23 lung = details: 10 µM unless noted
NCI-H322M lung = details: 10 µM unless noted
HOP-62 NSCLC = details: 10 µM unless noted
NCI-H460 lung = details: 10 µM unless noted
A549/ATCC NSCLC = details: 10 µM unless noted
786-0 renal = details: 10 µM unless noted
COLO 205 colon = details: 10 µM unless noted
NCI-H522 lung = details: 10 µM

| SMILES | growth (NCI-H23 lung) | growth (NCI-H322M lung) | growth (HOP-62 NSCLC) | growth (NCI-H460 lung) | growth (A549/ATCC NSCLC) | growth (786-0 renal) | growth (COLO 205 colon) | growth (NCI-H522 lung) |
| --- | --- | --- | --- | --- | --- | --- | --- | --- |
| CC1CCCCN1S(=O)(=O)c1ccc(CN=C=S)cc1 (stereo not drawn) | 97.1% | 96.6% | 108% | 88.4% | 102% | 55.9% | 52.8% | – |
| CN([N-]C(=O)CC(=O)[N-]N(C)C(=S)c1ccccc1)C(=S)c1ccccc1.[Cu+2] | -73.8% (active) | -95.8% (active) | -98.6% (active) | -35.4% (active) | -54.9% (active) | -72% (active) | -83.4% (active) | -93.4% (active) |
| Cc1c(C)n(CC(O)CNC2CCCCC2C)c2ccccc12 (stereo not drawn) | -19.7% (active) | 31.7% | -71.3% (active) | 11.2% | -31.4% (active) | -84.7% (active) | -84.7% (active) | – |
| COc1cc(C(=O)N(C(C)C)C2CCCCC2)cc(OC)c1OC | 101% | 108% | 93.3% | 107% | 97.2% | 121% | 105% | 88.3% |
| Cc1ccc(S(=O)(=O)c2ccc3[nH]c(=O)[nH]c(=O)c3c2)cc1 | 102% | 106% | 106% | 114% | 80.7% | 96.5% | 99.3% | 84.9% |
| O=C(NCc1ccco1)C1CCN(S(=O)(=O)c2ccc(Cl)cc2)CC1 | 77.9% | 108% | 92.6% | 63.1% | 74.9% | 82.9% | 101% | – |
| Fc1ccccc1Nc1ccc2nnc(-c3ccncc3)n2n1 | 93.1% | 104% | 106% | 103% | 103% | 101% | 106% | -74.5% (active) |
| CC(=O)Nc1ccccc1-c1n[nH]c(=O)[nH]c1=O | 102% | 105% | 97.6% | 104% | 116% | 98.4% | 115% | – |
| O=C1c2ccccc2C(=O)c2c(Nc3ccc(CCO)cc3)ccc(O)c21 | 93.3% | 68.5% | 107% | 56% | 67.5% | 104% | 49.1% | 71.5% |
| Nc1nc(N)c(C=Nc2ccc(Br)cc2)c(Nc2ccc(Br)cc2)n1 | 97.9% | 72.9% | 98.9% | 95.9% | 77.2% | 92.9% | 117% | 86.4% |
| N#CC1=C(N)Oc2cc(N)ccc2C1c1ccc(F)cc1 (stereo not drawn) | 81.6% | 82.6% | 69.6% | 100% | 74.2% | 86.6% | 82.9% | – |
| c1ccc(-c2n(Cc3ccc4ccccc4c3)c3ccccc3[n+]2Cc2ccc3ccccc3c2)cc1 | -20.9% (active) | 3.63% (active) | 4.19% (active) | -82.1% (active) | 5.14% (active) | -94.8% (active) | -70.7% (active) | – |
| Cc1nc(-c2ccccc2)cc2c(O)c(C(=O)N/N=C/Cc3ccccc3)[nH]c(=O)c12 | 100% | 107% | 104% | 102% | 105% | 103% | 111% | 91.1% |
| CS(=O)(=O)Nc1cccc(C(=O)NCc2ccc(N3CCOCC3)cc2)c1 | 104% | 112% | 107% | 109% | 119% | 101% | 112% | – |
| COc1ccc(CSc2nc3cc(OC)c(OC)cc3c(=O)n2-c2ccc(Cl)cc2)cc1 | 102% | 105% | 104% | 103% | 103% | 103% | 104% | – |
| Nc1ccccc1-c1n[nH]c(=O)[nH]c1=O | 96.6% | 114% | 112% | 107% | 105% | 109% | 137% | – |
| Clc1nc(-c2ccccn2)nc2sc3c(c12)CCCCCC3 | 82.4% | 84.5% | 86.6% | 90.9% | 99.8% | 98.4% | 115% | – |
| COC(=O)[C@H]1CCCN1C(=O)[C@H]1CCCN1C(=O)[C@@H](Cc1c[nH]c2ccccc12)NC(=S)Nc1cc(C(F)(F)F)cc(C(F)(F)F)c1 | 69.2% | 32.8% | 78.6% | 18.6% | 31% | 62.5% | 38.4% | 85.7% |

| SMILES | growth (NCI-H23 lung) | growth (NCI-H322M lung) | growth (HOP-62 NSCLC) | growth (NCI-H460 lung) | growth (A549/ATCC NSCLC) | growth (786-0 renal) | growth (COLO 205 colon) | growth (NCI-H522 lung) |
| --- | --- | --- | --- | --- | --- | --- | --- | --- |
| COc1ccc(C2OCC(C)(C)CO2)cc1OC | 98.3% | 151% | 117% | 108% | 100% | 110% | 113% | 117% |
| CCN(c1ccc(C(=O)N2CCN(c3ccccc3)CC2)cc1)S(C)(=O)=O | 103% | 102% | 104% | 108% | 105% | 101% | 113% | – |
| COc1ccc(Sc2ccc3[nH]c(=O)nc(N)c3c2)cc1 | 101% | 96.4% | 108% | 106% | 80.3% | 104% | 106% | 100% |
| COc1cc(-c2ccc3cc(OC)c(OC)c(OC)c3c2)cc(OC)c1OC | 65.4% | 78.7% | 61.3% | 60.3% | 50.8% | 84% | 54.7% | 34% |
| O=c1c2c(=NCCN3CCCC3)cc3c(=O)n(CCCN4CCOCC4)c(=O)c4c(-c5ccc(CN6CCCC6)cc5)cc(c(O)n1CCCN1CCOCC1)c2c4-3 | -70.9% (active) | -29.6% (active) | -21.3% (active) | -62.9% (active) | -16.2% (active) | -42% (active) | -60.4% (active) | – |
| CN1CCc2c(c3ccccc3c3ccccc23)C1 | 74.2% | 51.4% | 45.8% | 27.7% | – | 49.8% | 22.2% | 48.7% |
| O=C(N/N=C/c1ccc2c(c1)OCO2)c1cnn2c1NC(c1ccccc1)C2 (stereo not drawn) | 57.1% | 59.6% | 60.5% | 30.1% | 45% | 78.9% | – | – |
| COc1ccc(OC)c(C2C(C#N)=C(N)Oc3cc(O)ccc32)c1 (stereo not drawn) | 88% | 102% | 97.4% | 108% | 97.1% | 96.7% | 101% | 80.3% |
| O=C1CCC(N2C(=O)c3cccc(NCCOCCOCCNC(=O)c4cc5c(o4)C(=O)c4ccccc4C5=O)c3C2=O)C(=O)N1 (stereo not drawn) | -53.9% (active) | -76.6% (active) | -58.2% (active) | -81.3% (active) | -30.2% (active) | 17.8% | – | – |
| O=C1C(N2CCOCC2)=Cc2cccc3cccc1c23 | 100% | 111% | 89% | 93.2% | 88.5% | 103% | 93.7% | 89.4% |
| O=c1nc(NO)[nH]c(=O)n1Cc1ccc(F)cc1 | 106% | 98.8% | 107% | 102% | 104% | 101% | 118% | – |
| CC1(C)CC(=O)C2=C(C1)Nc1cc3c(cc1C2c1ccc(F)cc1)OCO3 (stereo not drawn) | 96% | 94.8% | 95.6% | 103% | 94.5% | 109% | 117% | – |
| Nc1c(Br)cc(Br)cc1-c1n[nH]c(=O)[nH]c1=O | 91.3% | 109% | 93.5% | 102% | 113% | 100% | 102% | – |
| COc1ccc(-c2cc(=O)oc3c4c(ccc23)OCN(Cc2ccc(F)cc2)C4)cc1 | 41.2% | 75.9% | 80% | 61.8% | 69.6% | 65.7% | 64.2% | – |
| CCN1C(=O)C2(Nc3ccccc3S2)c2cc(C)ccc21 (stereo not drawn) | 111% | 96.2% | 89.7% | 109% | 95.7% | 113% | 97% | 86.8% |
| CCCOC(=O)c1ccc2c(c1)[N+](=O)C(C(=O)c1ccccc1)=C(C(F)(F)F)[N+]2=O | -75.6% (active) | -91.7% (active) | -96.5% (active) | -69.9% (active) | -88.1% (active) | -81.2% (active) | -92.3% (active) | -92.6% (active) |
| CN(C)C(=S)SCN1C(=O)c2ccc([N+](=O)[O-])cc2S1(=O)=O | 99.7% | 99% | 105% | 103% | 97.7% | 103% | 75.9% | – |
